For some assays here: Measured potencies and affinities stand elsewhere.
Tests used:
Parameters in all cases: scale not given: direction of the effect not stated beside the values
[1] = biological target: Protein translocase subunit SecA (Escherichia coli (strain K12)) (UniProt P10408); assay: Assay to Identify E. coli SecA ATPase Inhibitors; type: functional; settings: 30 µM
[2] = biological target: T1, Ubiquitin-activating enzyme e1, putative (Leishmania donovani (strain BPK282A1)) (UniProt E9BSI1); assay: Leishmania donovani Ubiquitin Activating Enzyme (LdE1); type: functional; settings: 30 µM
T1 sequence (whole entry): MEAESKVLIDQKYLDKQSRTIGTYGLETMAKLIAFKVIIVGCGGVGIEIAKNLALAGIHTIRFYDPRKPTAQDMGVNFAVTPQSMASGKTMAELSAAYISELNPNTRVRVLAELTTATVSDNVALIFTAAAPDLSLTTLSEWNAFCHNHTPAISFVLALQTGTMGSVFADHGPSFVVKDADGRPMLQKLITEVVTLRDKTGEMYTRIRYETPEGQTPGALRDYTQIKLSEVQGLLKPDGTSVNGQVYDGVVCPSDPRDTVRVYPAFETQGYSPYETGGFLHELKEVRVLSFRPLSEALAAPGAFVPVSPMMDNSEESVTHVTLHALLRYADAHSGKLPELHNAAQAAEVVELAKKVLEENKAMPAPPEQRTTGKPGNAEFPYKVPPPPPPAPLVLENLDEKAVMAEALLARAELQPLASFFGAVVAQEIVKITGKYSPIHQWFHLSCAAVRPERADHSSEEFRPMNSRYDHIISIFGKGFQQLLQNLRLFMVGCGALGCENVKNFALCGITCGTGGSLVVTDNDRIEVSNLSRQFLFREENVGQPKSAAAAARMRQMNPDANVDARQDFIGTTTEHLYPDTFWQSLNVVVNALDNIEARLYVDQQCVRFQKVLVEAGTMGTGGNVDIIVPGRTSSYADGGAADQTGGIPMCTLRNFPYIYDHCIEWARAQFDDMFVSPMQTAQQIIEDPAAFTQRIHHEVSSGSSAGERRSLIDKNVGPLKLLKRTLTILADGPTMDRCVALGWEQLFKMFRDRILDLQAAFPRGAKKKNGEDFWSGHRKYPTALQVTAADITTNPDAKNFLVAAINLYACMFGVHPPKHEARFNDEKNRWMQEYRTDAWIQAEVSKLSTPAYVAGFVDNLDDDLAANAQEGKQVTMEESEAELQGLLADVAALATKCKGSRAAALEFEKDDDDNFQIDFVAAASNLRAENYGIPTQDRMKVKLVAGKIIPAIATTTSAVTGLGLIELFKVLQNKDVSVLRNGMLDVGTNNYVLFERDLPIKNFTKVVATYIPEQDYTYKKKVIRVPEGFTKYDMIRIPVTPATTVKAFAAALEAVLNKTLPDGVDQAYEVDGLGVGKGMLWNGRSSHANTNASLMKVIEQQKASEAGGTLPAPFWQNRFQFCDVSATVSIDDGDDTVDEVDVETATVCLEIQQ

[3] = biological target: AMP-activated protein kinase, AMPK (Homo sapiens) (UniProt P54646+O43741+P54619+Q9UGJ0+Q9Y478+Q13131+Q9UGI9); assay: AMP-dependent Kinase enzyme assay. An in vitro enzyme assay that detects ADP turnover that is directly proportional to AMPK activity. This uses naive AMPK that is activated during the assay with MK-8722; type: functional; settings: 30 µM
[4] = biological target: Sialic acid-binding Ig-like lectin 9 (Homo sapiens) (UniProt Q9Y336); assay: Hs-Siglec9 ALPHAscreen SOP 20170721; settings: 10 µM
Sialic acid-binding Ig-like lectin 9 (Homo sapiens), sequence (Q9Y336 whole entry): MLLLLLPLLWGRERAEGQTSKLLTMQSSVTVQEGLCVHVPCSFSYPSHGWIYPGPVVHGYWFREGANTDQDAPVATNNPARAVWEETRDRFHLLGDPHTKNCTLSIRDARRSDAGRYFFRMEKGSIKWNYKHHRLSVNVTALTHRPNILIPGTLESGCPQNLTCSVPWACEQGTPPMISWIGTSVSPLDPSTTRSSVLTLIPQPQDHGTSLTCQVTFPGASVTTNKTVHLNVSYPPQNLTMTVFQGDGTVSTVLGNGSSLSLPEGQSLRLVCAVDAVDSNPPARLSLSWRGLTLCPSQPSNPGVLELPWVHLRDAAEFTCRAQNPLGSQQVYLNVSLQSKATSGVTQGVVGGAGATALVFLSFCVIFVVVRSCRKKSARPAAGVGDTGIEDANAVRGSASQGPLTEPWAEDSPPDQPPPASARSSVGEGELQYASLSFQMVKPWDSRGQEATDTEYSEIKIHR

Trypanosoma cruzi = assay: Trypanosoma cruzi phosphomannomutase and mannose-1-phosphate guanylyltransferase assay; type: functional; settings: 10 µM
[5] = biological target: T2, Arginase-2, mitochondrial (Homo sapiens) (UniProt P78540); assay: in vitro enzyme assay to detect the production of urea directly proportional to the activity of Arginase II; type: functional; settings: 33.3 µM; also: in the data most compounds retested in dose-response had high values
T2 sequence (whole entry): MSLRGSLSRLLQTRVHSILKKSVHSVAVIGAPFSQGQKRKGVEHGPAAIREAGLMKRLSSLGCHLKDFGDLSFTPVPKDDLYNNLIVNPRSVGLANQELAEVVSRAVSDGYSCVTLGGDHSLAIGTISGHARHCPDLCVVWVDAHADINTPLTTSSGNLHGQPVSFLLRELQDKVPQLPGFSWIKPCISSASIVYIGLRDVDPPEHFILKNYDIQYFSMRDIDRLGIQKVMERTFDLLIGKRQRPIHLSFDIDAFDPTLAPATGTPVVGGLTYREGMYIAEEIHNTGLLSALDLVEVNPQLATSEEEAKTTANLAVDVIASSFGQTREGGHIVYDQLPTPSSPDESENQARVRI

[6] = biological target: T3, Proteasome subunit beta (Trypanosoma cruzi) (UniProt O96673); assay: Trypanosoma cruzi proteasome chymotrypsin-like activity (TcProtChymo) assay.; also: in the data most compounds retested in dose-response had high values; type: functional; settings: 9.37 µM
T3 sequence (whole entry): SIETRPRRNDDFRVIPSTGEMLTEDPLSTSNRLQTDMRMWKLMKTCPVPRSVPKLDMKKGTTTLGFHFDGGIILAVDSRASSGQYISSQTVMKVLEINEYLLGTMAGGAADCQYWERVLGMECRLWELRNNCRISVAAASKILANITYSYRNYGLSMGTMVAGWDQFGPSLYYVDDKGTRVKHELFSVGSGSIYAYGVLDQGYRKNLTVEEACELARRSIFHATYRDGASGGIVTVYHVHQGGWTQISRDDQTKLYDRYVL

Homo sapiens = species: Homo sapiens; assay: To identify inhibition of the IFN signalling (Jak-Stat) pathway via expression of an eGFP reporter gene under the control of an IFN-stimulated response element (ISRE) containing MxA promoter.; type: functional; settings: 30 µM
[7] = biological target: T4, Tyrosyl-tRNA synthetase, putative (Trypanosoma cruzi (strain CL Brener)) (UniProt Q4DSP6); assay: Trypanosoma cruzi tyrosyl tRNA synthetase (TcYRS) _High Tyrosine SOP; type: functional; settings: 30 µM; also: in the data most compounds retested in dose-response had high values
T4 sequence (whole entry): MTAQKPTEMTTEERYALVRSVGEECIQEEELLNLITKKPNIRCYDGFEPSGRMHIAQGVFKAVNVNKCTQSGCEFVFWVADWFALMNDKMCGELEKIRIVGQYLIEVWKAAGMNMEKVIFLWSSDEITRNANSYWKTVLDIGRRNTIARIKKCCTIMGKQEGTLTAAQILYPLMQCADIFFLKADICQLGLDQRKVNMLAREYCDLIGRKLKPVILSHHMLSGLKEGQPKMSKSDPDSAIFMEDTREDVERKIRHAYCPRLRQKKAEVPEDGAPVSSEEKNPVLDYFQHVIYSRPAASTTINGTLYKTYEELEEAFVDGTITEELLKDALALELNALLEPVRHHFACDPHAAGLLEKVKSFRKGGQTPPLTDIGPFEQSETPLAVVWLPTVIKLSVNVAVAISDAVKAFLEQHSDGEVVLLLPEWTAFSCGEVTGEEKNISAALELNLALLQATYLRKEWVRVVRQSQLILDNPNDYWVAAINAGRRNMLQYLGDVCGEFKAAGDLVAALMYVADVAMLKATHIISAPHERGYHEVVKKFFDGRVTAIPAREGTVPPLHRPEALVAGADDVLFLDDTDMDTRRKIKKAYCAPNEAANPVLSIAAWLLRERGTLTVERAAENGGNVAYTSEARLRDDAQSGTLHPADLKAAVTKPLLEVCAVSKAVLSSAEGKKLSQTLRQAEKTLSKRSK

[8] = biological target: T4, Tyrosyl-tRNA synthetase, putative (Trypanosoma cruzi (strain CL Brener)); assay: Trypanosoma cruzi tyrosyl tRNA synthetase (TcYRS) SOP; type: functional; settings: 30 µM
[9] = biological target: Chromo domain-containing protein 1 (Saccharomyces cerevisiae (strain ATCC 204508 / S288c) (Baker's yeast)) (UniProt P32657); assay: ScCHD-1 Enzyme Inhibition Assay; type: functional; settings: 30 µM; also: in the data most compounds retested in dose-response had high values
Chromo domain-containing protein 1 (Saccharomyces cerevisiae (strain ATCC 204508 / S288c) (Baker's yeast)), sequence (P32657 whole entry, the tested form may be a part): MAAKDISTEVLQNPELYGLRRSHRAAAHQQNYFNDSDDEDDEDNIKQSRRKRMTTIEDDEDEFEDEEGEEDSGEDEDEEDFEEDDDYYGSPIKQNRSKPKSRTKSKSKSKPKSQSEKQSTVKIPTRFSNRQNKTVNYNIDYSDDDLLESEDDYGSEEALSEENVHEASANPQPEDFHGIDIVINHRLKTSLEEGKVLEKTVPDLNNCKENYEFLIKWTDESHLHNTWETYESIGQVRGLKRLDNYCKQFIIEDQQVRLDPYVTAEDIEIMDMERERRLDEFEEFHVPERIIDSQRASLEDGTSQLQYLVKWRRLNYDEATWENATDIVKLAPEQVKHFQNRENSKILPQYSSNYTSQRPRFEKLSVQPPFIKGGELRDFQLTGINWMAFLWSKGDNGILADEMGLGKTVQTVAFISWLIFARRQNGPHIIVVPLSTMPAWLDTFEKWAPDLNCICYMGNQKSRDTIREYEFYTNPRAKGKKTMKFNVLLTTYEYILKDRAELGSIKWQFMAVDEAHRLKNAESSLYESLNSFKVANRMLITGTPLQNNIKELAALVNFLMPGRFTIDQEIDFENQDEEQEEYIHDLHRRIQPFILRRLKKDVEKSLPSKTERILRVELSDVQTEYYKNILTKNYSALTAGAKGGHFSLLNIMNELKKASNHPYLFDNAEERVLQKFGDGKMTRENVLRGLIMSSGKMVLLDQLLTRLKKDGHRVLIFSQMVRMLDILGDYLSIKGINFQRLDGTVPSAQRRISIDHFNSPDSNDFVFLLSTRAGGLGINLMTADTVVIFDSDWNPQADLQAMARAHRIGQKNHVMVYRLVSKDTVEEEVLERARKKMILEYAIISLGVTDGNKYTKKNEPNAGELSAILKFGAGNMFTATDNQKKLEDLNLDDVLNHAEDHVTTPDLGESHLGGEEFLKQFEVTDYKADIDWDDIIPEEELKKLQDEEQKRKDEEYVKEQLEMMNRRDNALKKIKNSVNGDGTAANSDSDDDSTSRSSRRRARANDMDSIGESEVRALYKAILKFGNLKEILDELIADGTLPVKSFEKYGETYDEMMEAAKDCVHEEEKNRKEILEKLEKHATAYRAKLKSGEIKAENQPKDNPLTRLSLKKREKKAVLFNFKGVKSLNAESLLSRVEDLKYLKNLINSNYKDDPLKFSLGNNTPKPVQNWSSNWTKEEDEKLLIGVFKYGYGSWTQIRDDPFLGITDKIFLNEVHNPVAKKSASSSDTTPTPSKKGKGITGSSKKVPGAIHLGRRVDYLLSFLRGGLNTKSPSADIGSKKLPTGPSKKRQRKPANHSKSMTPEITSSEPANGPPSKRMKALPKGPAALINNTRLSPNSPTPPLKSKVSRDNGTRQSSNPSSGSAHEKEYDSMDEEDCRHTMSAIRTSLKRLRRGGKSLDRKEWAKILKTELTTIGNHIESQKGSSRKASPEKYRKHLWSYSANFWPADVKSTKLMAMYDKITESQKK

Protein translocase subunit SecA (Escherichia coli (strain K12)), sequence (P10408 whole entry): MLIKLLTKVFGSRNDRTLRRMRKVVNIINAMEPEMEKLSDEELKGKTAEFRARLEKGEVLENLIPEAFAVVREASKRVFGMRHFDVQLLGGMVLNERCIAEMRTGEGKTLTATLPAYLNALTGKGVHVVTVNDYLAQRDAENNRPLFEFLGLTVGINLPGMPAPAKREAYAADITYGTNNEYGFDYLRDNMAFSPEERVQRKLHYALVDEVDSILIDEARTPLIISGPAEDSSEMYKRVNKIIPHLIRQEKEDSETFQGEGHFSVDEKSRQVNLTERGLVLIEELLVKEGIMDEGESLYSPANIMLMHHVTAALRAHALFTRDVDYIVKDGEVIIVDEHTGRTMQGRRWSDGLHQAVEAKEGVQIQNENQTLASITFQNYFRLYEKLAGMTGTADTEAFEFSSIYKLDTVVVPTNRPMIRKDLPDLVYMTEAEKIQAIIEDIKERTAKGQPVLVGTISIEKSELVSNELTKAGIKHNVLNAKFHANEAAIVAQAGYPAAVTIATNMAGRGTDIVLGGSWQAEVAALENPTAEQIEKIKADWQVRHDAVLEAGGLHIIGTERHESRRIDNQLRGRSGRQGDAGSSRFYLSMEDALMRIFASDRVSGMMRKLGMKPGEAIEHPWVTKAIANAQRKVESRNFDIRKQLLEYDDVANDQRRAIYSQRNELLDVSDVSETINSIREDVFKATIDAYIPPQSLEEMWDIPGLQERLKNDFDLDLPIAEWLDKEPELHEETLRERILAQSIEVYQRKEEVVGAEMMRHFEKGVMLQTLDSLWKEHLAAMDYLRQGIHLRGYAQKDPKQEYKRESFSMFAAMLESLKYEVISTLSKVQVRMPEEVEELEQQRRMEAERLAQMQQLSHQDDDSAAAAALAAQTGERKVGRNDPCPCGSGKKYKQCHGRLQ

SMILES | Percent Effect [1] | Percent Effect [2] | Percent Effect [3] | Percent Effect [4] | Percent Effect (Trypanosoma cruzi) | Percent Effect [5] | Percent Effect [6] | Percent Effect (Homo sapiens) | Percent Effect [7] | Percent Effect [8] | Percent Effect [9]
COCCN1C(=O)CC(N2CCN(c3ccc(OC)cc3)CC2)C1=O (stereo unspecified) | 1.03% | 6.94% | 1.7% | 4.19% | 4.37% | 13.7% | 16.8% | -7.93% | 8.42% | 15.4% | -3.31%
CC1CCCN(C(=O)c2csc(S(N)(=O)=O)c2)CC1 (stereo unspecified) | -6.52% | 2.7% | 1.27% | -1.52% | -6.75% | 0.248% | -0.944% | -3.67% | 4.3% | 6.17% | -0.416%
O=C(c1cnn2c1OCCC2)N1CCN(C/C=C/c2ccccc2)CC1 | -2.24% | 7.79% | 3.47% | 6.1% | -1.28% | -5.81% | 8.88% | 10.8% | 5.29% | 16.7% | -8.13%
COCCN1CCN(C(=O)c2ccncc2F)Cc2cccnc21 | 2.77% | 6.67% | 4.36% | -2.01% | -10.6% | -1.58% | 20.3% | 0.197% | 3.17% | -5.13% | -10.5%
Cc1csc(NC(=O)CN(C)CC2CCCN2c2cccnn2)n1 (stereo unspecified) | -4.27% | 0% | -8.12% | 2.96% | -6.05% | 5.42% | 15.5% | 9.4% | 11.9% | 8.54% | -4.21%
Cc1nc(C)n(CC2CCCCN2CC(=O)Nc2ccncc2)n1 (stereo unspecified) | 1.21% | 23.4% | -4.4% | -2.19% | -9.74% | 3.56% | 8.11% | 27.5% | 5.83% | -2.44% | -9.59%
Cc1nn(C(C)C)c(C)c1NC(=O)c1ccncc1 | -2.46% | 16.4% | -7.09% | 5.06% | 5.56% | 0.399% | 16.5% | -7.45% | 10.4% | 11.1% | -7.44%
CN1CCN(Cc2cn3c(n2)CN(Cc2cccnc2)CC3)CC1 | 5.16% | 16.2% | 12.3% | -13.1% | -7.14% | 2.23% | 5.72% | 16.3% | 1.08% | 10.3% | -4.09%
COc1cc(NC(=O)c2ccccc2F)c(C(=O)N(C)C)cc1OC | 1.19% | 5.2% | 0.986% | 2.38% | -7.96% | -8.28% | 18.8% | -4.11% | 3.23% | 11.1% | -2.46%
Cc1ncc2c(n1)CCN(C(=O)Cc1c(C)noc1C)C2 | -8.55% | 13.2% | -4.54% | 7.88% | 9.62% | -1.44% | 8.21% | -0.465% | 9.36% | 18.5% | -7.72%
CCCN1CCC(N(Cc2ncc(C)o2)C(C)=O)C1 (stereo unspecified) | -6.17% | 0% | -14.9% | 26.2% | 2.05% | -0.744% | 22.6% | 1.11% | 3.23% | 1.24% | -1.33%
O=c1cc(Cn2ccnc2)nc2n1CCCN(Cc1ccsc1)C2 | -4.06% | 4% | 0.478% | 7% | -5.7% | -6.51% | 13.3% | -7.79% | 7.41% | 5.13% | -8.3%
CCc1noc(C)c1C(=O)N1CCCC1Cn1nc(C)cc1C (stereo unspecified) | -3.14% | 5.26% | -1.52% | -4.06% | 2.71% | 1.8% | -3.47% | -20.2% | 4.43% | 13.6% | -6.42%
CCC1=N[C@@]2(CC[C@@H]3CN(CC(=O)N(C)C)C[C@@H]32)C(=O)N1CC1CC1 | -0.889% | 6.67% | 3.24% | -0.307% | -6.88% | -12.2% | 17.2% | 4.45% | 0% | 10.3% | -7.25%
CC1CCCN(C(=O)CCc2cccnc2)C1 (stereo unspecified) | 2.47% | 17.7% | 0.257% | -8.86% | -5.57% | 6.84% | 7.29% | 25.3% | 3.45% | 16.5% | -0.749%
Cc1ncsc1C(=O)NC1CCN(CC(=O)N(C)C(C)(C)C#N)CC1 | -9.21% | 7.89% | -2.06% | 0.841% | -1.77% | 1.08% | -2.45% | 23.3% | 1.48% | -1.24% | 2.71%

From ChEMBL document CHEMBL3988442, “University of Dundee, Small-Polar-MMV Screening Library” (2021)
